Molecules are shown by their SMILES. About 83,000 compounds went through this panel and 20% of them were active in at least one assay; those are over-represented in the sample as a whole.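 Single-concentration screen, 48 h exposure, 96-well plates. Endpoint: percent growth. Below 10 = active.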 A number with no mark means an inactive call. The source made the active and inactive calls.

The assay has as its system HL-60(TB) leukemia. Put plainly: NCI-60 one-dose screen, 48 h (100 = growth as untreated, 0 = no growth, -100 = all killed). The conditions noted are these: 10 µM unless noted.
In the case of `COc1cccc(Cn2cc3c(c2)-c2oncc2CC3)c1`, the growth was 1.64% (active).

As to `COc1cccc(/C=C2\COc3ccc(O)cc3C2=O)c1OC`, the growth was -14.5% (active).

In the case of `Cn1ccnc1C(=O)/C=C/c1ccc(C(=O)Nc2ccc(S(F)(F)(F)(F)F)cc2)cc1`, the growth is -30.1% (active).

Consider `COc1ccc2c(N)ncc(C#Cc3cc(C(=O)Nc4ccc(CN5CCN(C)CC5)c(C(F)(F)F)c4)cnc3C)c2c1`, for which the growth was 43.9%.

In the case of `C=CN(C)S(C)(=O)=O`, the growth was 5.83% (active).

As for `O=C(Nc1ccccc1Cl)c1ccc(NC2=C(Cl)C(=O)N(C3CCCCC3)C2=O)cc1`, the growth was -36.7% [30 µM] (active).

As to `O=c1c(-c2nc3ccccc3[nH]2)cc2ccccc2n1Cc1cn(Cc2ccc(N3CCOCC3)cc2)nn1`, the growth is 104%.

`C/C(=N\O)c1ccccn1`: the growth was 112%.

As for `Cc1ccc(S(=O)(=O)n2cc(C3C(Cl)C(=O)N3c3ccc(N4CCOCC4=O)cc3)c3ccccc32)cc1` (stereo not given), the growth is 22.1%.

Take `O=C(O)C[C@H](O)C[C@H](O)/C=C/c1c(C2CC2)nc2ccccc2c1-c1ccc(F)cc1`: the growth is 66.2%.

On to `CCOC(=O)c1c(-c2ccc(OC)cc2)c(C#N)c2c(C#N)c(N)nn2c1N`, for which the growth was -40.4% (active).

On to `CC1(C)CC[C@]2(CO)CC[C@]3(C)[C@](O)([C@H](O)C[C@@H]4[C@@]5(C)CCCNC(C)(C)[C@@H]5CC[C@]43C)[C@@H]2C1`, for which the growth was 71%.

`COc1ccc(CNc2c3ccccc3nc3ccc(OC)cc23)cc1`: the growth is -20.7% (active).

Consider `COc1ccc(/C(=C/c2cc(OC)c(OC)c(OC)c2)[N+](=O)[O-])cc1`, for which the growth was -26.4% (active).

In the case of `Cc1c(Cl)c(C)c(Cc2c(C)c(Cl)c(C)c(Cl)c2O)c(O)c1Cl`, the growth is 10.3%.

With `CN1C[C@@H](c2ccc(Cl)cc2)[C@]2(NC(=S)N(c3ccccc3)C2=O)[C@@]12C(=O)NC1C=CC(Br)=C[C@H]12` (stereo not given in full), the growth was 40.2%.

With `CCCN(CCSSCCNc1nc(N(C)O)nc(N(C)O)n1)c1nc(N(C)O)nc(N(C)O)n1`, the growth is 88%.

Turning to `O=c1cc(SCc2ccccc2)nc[nH]1`, the growth was 82.3%.

With `O=C(CCc1nnc(Cn2cncn2)o1)c1nc2ccccc2[nH]1`, the growth was 108%.

With `Cc1oc2nc[nH]c(=O)c2c1C(=O)/C=C/c1ccc(Br)cc1`, the growth is -4.98% (active).

On to `C(=N\Nc1nnn(Cc2ccccc2)n1)/c1ccccc1`, for which the growth was 5.57% (active).

Turning to `CN(C)c1ccc(C2C(C#N)=C(/N=C/c3ccccc3)Oc3c2ccc2ccccc32)cc1` (stereo not given), the growth was 29.5%.

Regarding `c1cc(OCCN2CCCCC2)cc(-c2n[nH]c3ccc(-c4ncn[nH]4)cc23)c1`, the growth is 39%.

As for `C=C1C(=O)O[C@H]2[C@H]1CC/C(CNC(=O)/C=C/c1ccc(Br)cc1)=C\CC[C@@]1(C)O[C@@H]21`, the growth is -15.8% (active).

With `NC[C@@H]1CCN(c2cc3c(cc2F)c(=O)n(N)c(=O)n3Cc2ccc(-c3ccccc3)cc2)C1`, the growth is 90.4%.

`COc1cc2c(c(OC)c1OC)-c1ccc(N=NC(N)=S)c(=O)cc1[C@@H](NC(C)=O)CC2`: the growth is -17.7% (active).

Take `O=C(O)c1cn(C2CC2)c2cc(N3CCN(S(=O)(=O)c4ccc(Cl)c(Cl)c4)CC3)c(F)cc2c1=O`: the growth was -38.3% (active).

`O=[N+]([O-])c1ccc(/C=N\Nc2ccccc2)cc1`: the growth is 94.6%.

Take `CC(=O)O[C@H]1C[C@@]2(C)[C@@H](C[C@@H](O)[C@H]3[C@@]4(C)CC[C@H](N5CCCC5)[C@@H](C)[C@@H]4CC[C@@]32C)/C1=C(\CCC=C(C)C)C(=O)O`: the growth is -74.3% (active).

Turning to `COc1cc(/C=C/C(=O)c2cc(-c3ccccc3)ccc2O)cc(OC)c1OC`, the growth was 42.6%.

Consider `O=C(/C=C/c1ccc(B(O)O)cc1)/C=C/c1ccc(B(O)O)cc1`, for which the growth was 21.7%.

`CCOc1cc(NC(=O)c2ccccc2)c(OCC)cc1N`: the growth is 109%.

Turning to `COc1ccc(C(=O)n2nc(-c3ccccc3)nc2N)cc1OC`, the growth was 80%.

Consider `Cc1[nH]n(C(N)=S)c(=O)c1N=Nc1ccc(F)c(Cl)c1`, for which the growth is 90.6%.

As to `COc1cc(-c2nn(-c3cccc(NC(=O)NCCNS(=O)(=O)c4ccc(Cl)cc4)c3)cc2-c2ccncc2)ccc1Cl`, the growth was 1.37% (active).

Take `COc1ccc(CCO)cc1`: the growth is 64.3%.

With `O=[N+]([O-])c1ccc(-c2cc3c(Nc4ccc(OCc5cccc(Cl)c5)c(Cl)c4)ncnc3s2)cc1`, the growth is 44.2%.

For the compound `C=C1C(=O)O[C@H]2[C@H]1CC/C(C=Nc1c(N)cc(F)cc1Br)=C\CC[C@@]1(C)O[C@@H]21`, the growth is 37.1%.

Take `COc1ccc(C2CCCCC2=O)cc1` (stereo not given): the growth was 122%.

`N#Cc1nnn(-c2ccc(S(N)(=O)=O)cc2)c1NC(=O)CCl`: the growth was 77.5%.

Values taken from PubChem BioAssay (NCI).
